Columns and labels:
Test in all cases: PBM binding z-score (relative to random genomic background probes); higher = stronger binding; sequences stand for … in GC…GCGATTGACAGCGTAGAATGAAGG
[1] = test system: FXR:RXRa (NR concentration 270 nM, RXRa partner concentration 90 nM)
In short: (§1)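 For binding z-scores, the reference was random background probes on custom Agilent 4×180K protein-binding microarrays. These arrays were incubated 1 h with ligand-free nuclear receptor dimers in PBS pH 7.4, 2% milk, 0.02% Triton X-100, 1 mM DTT, 0.2 mg/mL BSA and 0.4 mg/ml salmon testes DNA. Fluorescence was scanned after antibody detection of each partner (one per run) and regression-normalized.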

[2] = test system: LXRa:RXRa (NR concentration 270 nM, RXRa partner concentration 90 nM)
In short: as §1

[3] = test system: LXRa homodimer (NR concentration 270 nM)
In short: as §1

[4] = test system: LXRb:RXRa (NR concentration 270 nM, RXRa partner concentration 90 nM)
In short: as §1

[5] = test system: LXRb homodimer (NR concentration 270 nM)
In short: as §1

[6] = test system: PPARa:RXRa (NR concentration 270 nM, RXRa partner concentration 90 nM)
In short: as §1

[7] = test system: PPARg:RXRa (NR concentration 180 nM, RXRa partner concentration 90 nM)
In short: as §1

[8] = test system: PPARg:RXRa 270nM:90nM, anti-RXR (NR concentration 270 nM, RXRa partner concentration 90 nM)
In short: as §1

[9] = test system: PPARg:RXRa 30nM:10nM, anti-RXR (NR concentration 30 nM, RXRa partner concentration 10 nM)
In short: as §1

[10] = test system: PPARg:RXRa 90nM:30nM, anti-RXR (NR concentration 90 nM, RXRa partner concentration 30 nM)
In short: as §1

[11] = test system: PPARg:RXRa DBDmut IVT, anti-RXR (DBD mutation: RXRa K156A/R161A, NR concentration 270 nM, RXRa partner concentration 90 nM)
In short: as §1

[12] = test system: PPARg:RXRa IVT, anti-PPARg (NR concentration 270 nM, RXRa partner concentration 90 nM)
In short: as §1

[13] = test system: PPARg DBDmut:RXRa IVT, anti-PPARg (DBD mutation: PPARg1 K132A/R137A, NR concentration 270 nM, RXRa partner concentration 90 nM)
In short: as §1

[14] = test system: PPARg DBDmut IVT, anti-PPARg (DBD mutation: PPARg1 K132A/R137A, NR concentration 270 nM)
In short: as §1

[15] = test system: PPARg homodimer (NR concentration 180 nM)
In short: as §1

[16] = test system: PXR:RXRa (NR concentration 270 nM, RXRa partner concentration 90 nM)
In short: as §1

[17] = test system: PXR homodimer (NR concentration 270 nM)
In short: as §1

[18] = test system: RARa:RXR (NR concentration 270 nM, RXRa partner concentration 90 nM)
In short: as §1

[19] = test system: RARa homodimer (NR concentration 270 nM)
In short: as §1

[20] = test system: RARb:RXRa (NR concentration 270 nM, RXRa partner concentration 90 nM)
In short: as §1

Sequence | PBM binding z-score [1] | PBM binding z-score [2] | PBM binding z-score [3] | PBM binding z-score [4] | PBM binding z-score [5] | PBM binding z-score [6] | PBM binding z-score [7] | PBM binding z-score [8] | PBM binding z-score [9] | PBM binding z-score [10] | PBM binding z-score [11] | PBM binding z-score [12] | PBM binding z-score [13] | PBM binding z-score [14] | PBM binding z-score [15] | PBM binding z-score [16] | PBM binding z-score [17] | PBM binding z-score [18] | PBM binding z-score [19] | PBM binding z-score [20]
GCTTACGGGTCAAAGGTAATAGCATGAATAGAAT | 6.06 | 4.07 | -0.0184 | 4.32 | 0.154 | 6.32 | 9.59 | 8.1 | 7.14 | 8.44 | 4.96 | 5.28 | 1.42 | 0.842 | 1.61 | 4.26 | -0.182 | 6.23 | 0.248 | 3.87
AGAATGAAGTTACCAAAGATCAGGGAAACGCTTG | -0.327 | 0.631 | -0.337 | -0.292 | -0.771 | -0.153 | 0.523 | 0.0888 | 0.0872 | 0.08 | -0.595 | -0.423 | 0.443 | 0.266 | -0.127 | -0.206 | -0.375 | -0.000481 | -0.214 | -0.335
GGTACGAGGGCATTCGAGTTGATAGCATGGCGAT | 1.45 | 1.69 | -0.269 | 0.123 | -0.742 | 0.926 | 0.726 | 0.262 | -0.638 | 0.0723 | 1.41 | 1.41 | -0.377 | -0.67 | -0.0678 | 3.64 | 1.73 | 0.568 | -0.0392 | 1.95
AGTCAAAGTTCACTAGTTAACGTAAGATTCAGCT | 5.06 | 5.13 | 2.97 | 2.92 | 1.03 | 4.06 | 5.33 | 5.73 | 2.56 | 4.89 | 0.662 | 2.31 | 1.15 | 0.981 | 2.52 | 4.28 | 3.24 | 2.94 | 1.15 | 4.76
TCTATTAGTTGATTACGGCAACCGAAACAGCGGA | 0.899 | 0.638 | 0.651 | 0.546 | 0.998 | 0.921 | 0.134 | 1.95 | 3.63 | 3.1 | 2.26 | 0.246 | 1.27 | 1.25 | 1.11 | 0.471 | 0.751 | 0.595 | 1.59 | 0.331
CCTAGTTGGTCAAGGTCACACTCGCTATAGGTAC | 3.95 | 3.53 | 2.41 | 3.43 | 0.997 | 3.86 | 2.85 | 3.32 | 1.24 | 2.41 | 2.46 | 3.35 | 0.792 | 0.878 | 3.44 | 3.95 | 2.21 | 4.18 | 2.57 | 3.85
AGAACGAGGGCACGCTAAGTTGATAGCAGAGTAG | 0.75 | 0.717 | -0.396 | 0.353 | -0.515 | 2.07 | 2.2 | 1.87 | 0.473 | 1.22 | 4.41 | 3.93 | 1.79 | 0.754 | 0.364 | 1.11 | 0.0616 | 1.3 | -0.579 | 2.51
ACAGACAGGTGATGAAGTTAACTCAGGCTATCAT | -0.177 | -0.305 | -0.307 | -0.225 | -0.182 | -0.03 | 0.514 | -0.0899 | -0.051 | -0.038 | -0.14 | 0.266 | 0.864 | 0.239 | 0.153 | 0.166 | 0.125 | 0.133 | 0.502 | -0.00565
